Records with an inconclusive call do not appear. Where a call stands in place of a potency, no number is given. Calls of active or inactive are those of the source. The call rests on the fitted dose curve; in most records, active means well fitted inhibition curve with a large enough effect; inconclusive means small, poorly fitted or top-dose-only effect; inactive means no such curve, though single readings can be large or run the other way.

This experiment is described as follows: Counterscreen Assay for Inhibitors of the ERK Signaling Pathway using a Homogeneous Screening Assay. To be noted: AlphaScreen bead counterscreen in cell lysate, 5 h; series mostly up to 45.6 µM. In short, it runs like this: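 HEK293 cells (2000/well, 1% FBS) treated with compound up to 46 uM for 30 min at 37C, 25 nM vasopressin 5 min, then lysed. AlphaScreen counter-screen with biotinylated rabbit IgG; normalised to DMSO and 25 nM IgG, AC50 from Hill fits.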
As for `CC1(C)OC(c2ccccc2)=C/C(=C/C=C2C(=O)c3ccccc3C2=O)O1`, the Potency is 2.24 µM (active).

In the case of `Cn1c(=O)cc(Nc2ccccc2)c2c(=O)n(-c3ccccc3)c(=O)n(-c3ccccc3)c21`, the Potency result is “inactive”.

For the compound `COc1ccc(C2=Nn3c(nnc3-c3ccccc3OC)SC2)cc1OC`, the Potency entry was “inactive”.

Turning to `CCCCC[C@H](O)C=C[C@H]1[C@H](O)CC(=O)[C@H]1CCCCCCC(=O)O`, the Potency entry is “inactive”.

In the case of `COc1ccc(C(=O)c2ccc(Cl)c([N+](=O)[O-])c2)cc1`, the Potency entry is “inactive”.

For `COc1ccc(N=C2C(=Nc3ccc(OC)cc3)N(c3ccc(OC)cc3)C(=S)N2C)cc1`, the Potency is 4.47 µM (active).

For `c1ccc(Oc2nc(NCc3ccco3)nc(NCc3ccco3)n2)cc1`, the Potency result was “inactive”.

On to `O=c1cc(-c2ccc(O)cc2)oc2cccc(O)c12`, for which the Potency entry was “inactive”.

As for `Cc1cc(-c2ccccc2)n(-c2cc(N/N=C/c3ccccc3O)ncn2)n1`, the Potency entry is “inactive”.

Take `Cc1noc(NS(=O)(=O)c2ccc(NC(=O)COc3ccc(Cl)cc3Cl)cc2)c1C`: the Potency result was “inactive”.

Regarding `COC(=O)c1cc(-c2ccc(OC)c(OC)c2)on1`, the Potency entry was “inactive”.

With `Cc1nc2ccccc2c2oc(C(=O)N3CCc4ccccc4C3)cc12`, the Potency result is “inactive”.

As for `O=C1c2ccc(O)c(O)c2C(=O)c2c(O)ccc(O)c21`, the Potency is 4.47 µM (active).

On to `C/C(=N\Nc1nnc(-c2ccccc2)c(-c2ccccc2)n1)c1cccc([N+](=O)[O-])c1`, for which the Potency result was “inactive”.

As to `COc1ccc(C(=O)OC(COc2ccccc2)Cn2ccnc2)cc1` (configuration not stated), the Potency result is “inactive”.

With `CCOc1ccc(/C(O)=C2/C(=O)C(=O)N(c3ncccn3)C2c2ccccc2)cc1` (configuration not stated), the Potency result was “inactive”.

For `O=C1c2ccccc2C(=O)c2c1cccc2N1CCCC1`, the Potency is 10 µM (active).

Source of the values: PubChem BioAssay AID1730 (National Center for Advancing Translational Sciences (NCATS), 2009).
